According to PubChem BioAssay (NCATS):
Where “and” joins values, the source holds several entries; their conditions need not be identical. Identical values can stand only once. Inconclusive results are not listed. Calls of active or inactive are those of the source. Calls come from the whole dose curve; as a rule, active = well fitted cell-killing curve with a large enough effect; inconclusive = small, poorly fitted or top-dose-only effect, or effect the other way; inactive = no such curve, though single readings can be large or run the other way.
Potency is the fitted concentration of half-maximal effect.

Assay: Viability qHTS for spleen associated tyrosine kinase inhibitor (SYKi) naive MV4-11 cells (AID 1963823); note: nearly all actives have a fitted effect of over 40% in size
Details: MV4-11 AML viability, CellTiter-Glo luminescence, 72 h; series mostly up to 45 µM; viability (% of control): at the top concentration
Excerpt: Department of Medicine, Hematology/Oncology
University Hospital Frankfurt, Germany.
Trials have shown promising clinical activity of the selective SYK inhibitor entospletinib in patients with high expressing HOXA9/MEIS1 acute leukemias. As the development of resistance mechanisms is a common problem in the use of targeted drugs, we performed a chemical library screen to identify drug sensitivities in SYK inhibitor resistant AML cells. […] Glucocorticoids are potent immunosuppressants which work in part by inhibiting the transcription of cytokine genes.
Described herein is a viability screen to look for activity in the SYK inhibitor naive cell line against four NCATS compound libraries (MIPE 5.0, NPC, NPACT, and Kinase) totaling 11372 compounds. Active hits were reacquired for confirmation and further secondary assay testing.
SEQUENCE No. (e.g., 1, 2, 3, etc.); […] (e.g., Cells, Incubation, Reagent, etc.); VALUE; DESCRIPTION.
1; Media; 2uL; white, solid-bottom Corning assay plate.
2; Compounds; 23nL; Echo acoustic dispenser.
3; Cell; 5uL; 500 cells per well.
4: Incubation; 72hr; 37 C, 5% CO2, 95% humidity.
5; Reagent; 3uL; CellTiter-Glo reagent (Promega).
6; Incubation; 10min; room temperature.
7; Detection; Luminescence; ViewLux plate reader (PerkinElmer).
NOTES (numbers refer to Sequence numbers above
1. Quantitative high-throughput screening (qHTS) of small molecule compounds was conducted on naive SYKi MV4-11 cell line.
2. Twenty-three nanoliter of small molecule compounds were added to each assay plates using the Echo acoustic dispenser (Beckman Coulter).
3. Cells were seeded into the assay plates at a final density of 500 cells in 5uL of media per well using the Multi-drop Combi dispenser.
4. Plates were covered with stainless steel gasketed lids and incubated for 72 hours at standard cell culture conditions.
5. Viability was assessed by adding 3uL of CellTiter-Glo detection reagent (Promega).
6. Plates were covered with gasket lids and incubated for 10 minutes at room temperature.
7. Luminescence was measured on a ViewLux plate reader (PerkinElmer).
With `CC(=NNC(=O)c1cccc(S(=O)(=O)N2CCOCC2)c1)c1cc(Cl)ccc1O` the Potency was 0.742 µM (active).
In the case of `CCN(CC)CCOC(=O)c1ccc(N)cc1`, the “viability (% of control)” value is reported as 92.9% (inactive).
For `O=C1c2ccccc2C(=O)c2c1ccc(O)c2O`, the Potency was 9.44 µM (active).
For `CCOc1ccc(-c2cc(NC(=O)c3c(F)cccc3F)c(C(=O)O)s2)cc1`, the “viability (% of control)” value was 25.2% (inactive).
In the case of `CCC1C(=O)OCC1Cc1cncn1C` (stereo not given), the “viability (% of control)” value is reported as 91.2% (inactive).
For `COc1cc2c(cc1OCCCN1CCCC1)N=C(N)C21CCC1`, the “viability (% of control)” value was 54.1% (inactive).
With `CC1CCN(CCCC(=O)c2ccc(F)cc2)CC1` the “viability (% of control)” value was 74.3% (inactive).
For `CC1(C)Oc2ccc(C#N)cc2[C@@H](N2CCCC2=O)[C@@H]1O`, the “viability (% of control)” value was 94.7% (inactive).
In the case of `C[C@H](N)C(=O)N[C@@H](Cc1ccc(O)cc1)C(=O)N1CCC[C@H]1C(=O)NCC(=O)N[C@@H](CCCCN)C(=O)N[C@@H](Cc1ccccc1)C(N)=O`, the viability (% of control) is reported as 94.9% [at 9.25 µM] (inactive).
For `CC(C)(O)c1ccc2c(c1)C(=O)C[C@H]1[C@](C)(C(=O)O)CCC[C@]21C`, the “viability (% of control)” value was 73% (inactive).
In the case of `CCOc1ccc(Nc2nc(-c3c(C)nc4ccccn34)cs2)cc1`, the Potency is reported as 41.1 nM (active) and 33.2 nM (active).
In the case of `COc1cc(C2Oc3c(OC)cc(CCCO)cc3C2CO)ccc1O[C@H]1O[C@H](C)[C@@H](O)[C@H](O)[C@@H]1O` (stereo not given in full), the “viability (% of control)” value is reported as 80.9% [at 17.3 µM] (inactive).
In the case of `C=C1C(O)CC2C(C(=O)O)=COC(OC3OC(CO)C(O)C(O)C3OC(=O)/C=C\c3ccc(O)cc3)C12` (stereo not given), the “viability (% of control)” value is reported as 80.8% [at 17.3 µM] (inactive).
With `C=C1C(=O)O[C@H](CCC)[C@H]1C(=O)O` the “viability (% of control)” value was 108% (inactive).
With `COC1OC(=O)C2=C1C1(C)CCCC(C)(C)C1CC2O` (stereo not given) the “viability (% of control)” value was 66.3% (inactive).
With `OCC1OC(Oc2cc(O)cc(/C=C/c3ccc(O)cc3)c2)C(O)C(O)C1O` (stereo not given) the “viability (% of control)” value was 99.2% (inactive).
With `NC(=NCCCCCCN=C(N)/N=C(\N)Nc1ccc(Cl)cc1)/N=C(\N)Nc1ccc(Cl)cc1` the Potency was 5.31 µM (active) and 1.84 µM (active).
For `Cc1noc(C)c1-c1ccc(-c2cc(C(N)=O)c(NC(N)=O)s2)c(O[C@H]2CCNC2)c1`, the Potency was 2.31 µM (active).
With `CN(C)c1ccc(C2Nc3ccc4ccccc4c3C3=C2C(=O)CC(C)(C)C3)cc1Br` (stereo not given) the “viability (% of control)” value was 64.7% (inactive).
In the case of `Cc1cnc(-c2cc(N3CCN(C(=O)CCS(C)(=O)=O)CC3)ncc2Cl)c(C)c1`, the “viability (% of control)” value is reported as 65.9% (inactive).
In the case of `C/C1=C\[C@H]2OC(=O)[C@@H](C)[C@@H]2CC/C(C(=O)O)=C/CC1`, the “viability (% of control)” value is reported as 60% (inactive).
In the case of `C=C[C@H]1[C@H](O[C@@H]2O[C@H](CO)[C@@H](O)[C@H](O)[C@H]2O)OC=C2C(=O)N3Cc4c([nH]c5ccccc5c4=O)[C@@H]3C[C@H]21`, the “viability (% of control)” value is reported as 78% [at 17.3 µM] (inactive).
For `O=C(Nc1ccc(C(O)(C(F)(F)F)C(F)(F)F)cc1)c1ccc(C(F)(F)F)cc1`, the Potency was 1.84 µM (active).
With `C=C[C@@]1(C)CC(=O)C2[C@](C)(O1)[C@@H](OC(C)=O)[C@@H](O)[C@H]1C(C)(C)CCC[C@]21C` (stereo not given in full) the viability (% of control) was 97.8% [at 9.25 µM] (inactive).
In the case of `C[C@@H]1O[C@@H](O[C@H]2[C@H](O)[C@@H](O)[C@H](O[C@H]3[C@H](O[C@H]4CC[C@@]5(C)C(=CC[C@@H]6C5CC[C@]5(C)[C@@H]7[C@H](C[C@@H]65)O[C@]5(CC[C@@](C)(CO[C@@H]6O[C@H](CO)[C@@H](O)[C@H](O)[C@H]6O)O5)[C@H]7C)C4)O[C@H](CO)[C@@H](O)[C@@H]3O)O[C@@H]2CO)[C@H](O)[C@H](O)[C@H]1O` (stereo not given in full), the Potency is reported as 0.618 µM (active).
For `CNCc1ccc(C)c(NC(=O)c2ccc(Nc3nc(-c4ccccc4)c4ccccc4n3)cc2)c1`, the Potency was 7.42 µM (active).
In the case of `OC[C@H]1O[C@@H](OC/C=C/c2ccc(O)cc2)[C@H](O)[C@@H](O)[C@@H]1O`, the “viability (% of control)” value is reported as 79.7% (inactive).
With `CN1C(C)(C)CCCC1(C)C` the “viability (% of control)” value was 78.5% (inactive).
For `C[C@@H]1COCCN1c1cc(=O)n2c(n1)N(Cc1cncc(Cl)c1)[C@H](C(F)(F)F)CC2`, the Potency was 6.51 µM (active).
With `CC(C)c1cc(C(C)C)c(CC(=O)NS(=O)(=O)Oc2c(C(C)C)cccc2C(C)C)c(C(C)C)c1` the Potency was 11.6 µM (active).
For `O=C(Cc1ccc(-c2ccccc2)cc1)NC1CCC1`, the “viability (% of control)” value was 90.2% (inactive).
In the case of `C/C=C/C=C/[C@@H]1O[C@](O)([C@H](CC)C(=O)NC/C=C/C=C(\C)[C@@H](OC)[C@@H](C)[C@@H]2O[C@H](/C=C/C=C/C=C(\C)C(=O)c3c(O)ccn(C)c3=O)[C@H](O)[C@@H]2O)[C@H](O)[C@H](O)C1(C)C`, the viability (% of control) is reported as 84.2% [at 9.25 µM] (inactive).
In the case of `CCCCN(CCCC)CCCOC(=O)c1ccc(N)cc1`, the “viability (% of control)” value is reported as 56.2% (inactive).
For `CN1CC(=O)N2[C@H](c3ccc4c(c3)OCO4)c3[nH]c4ccccc4c3C[C@@H]2C1=O`, the Potency was “inactive”.
With `CC(=O)N[C@H]1CSSC[C@@H](C(N)=O)NC(=O)[C@H](C(C)C)NC(=O)[C@H](C)NC(=O)[C@H](Cc2cnc[nH]2)NC1=O` the “viability (% of control)” value was 83.7% (inactive).
For `CC1=NN(c2ccc(C(=O)O)cc2)C(=O)/C1=C/c1ccc(-c2cc(C)c(C)cc2[N+](=O)[O-])o1`, the Potency was 16.6 µM (active).
In the case of `CCCCCCCCCCCCCC(=O)OC(C)C`, the “viability (% of control)” value is reported as 75% (inactive).
With `C[C@H](N)[C@H](O)c1cccc(O)c1` the “viability (% of control)” value was 71.4% (inactive).
In the case of `COc1cc2[nH]c(=O)[nH]c(=O)c2cc1OC`, the “viability (% of control)” value is reported as 99.1% (inactive).
With `NCC1CCC(C(=O)Oc2ccc(CCC(=O)O)cc2)CC1` (stereo not given) the “viability (% of control)” value was 85.8% (inactive).
